Reference: PubChem BioAssay (NCI)
This is part of a sample that, as a whole, favours compounds with a hit. Of some 79,000 tested, about 15% had one in any assay. Values without a mark were called inactive. Active and inactive are the calls of the source. Rule as the data show it: active = growth inhibition above about 70%; inactive = the rest.

Key:
[1] = NCI Yeast Anticancer Drug Screen. Data for the rad18 strain (AID 177); conditions: S. cerevisiae rad18 mutant growth inhibition, active compounds read high
Outline: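 Measured value is growth inhibition of a yeast strain bearing a DNA repair alteration, referenced to vehicle-treated cells.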

[2] = NCI Yeast Anticancer Drug Screen. Data for the rad52 strain (AID 147);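 also: 0% = growth of vehicle-treated control cultures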; conditions: S. cerevisiae rad52 mutant growth inhibition, active compounds read high
Outline: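 Here a repair-compromised yeast strain receives each compound; its growth is then quantified and normalised to vehicle-only controls.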

[3] = NCI Yeast Anticancer Drug Screen. Data for the wt1 strain (AID 149);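 also: 0% = growth of vehicle-treated wt1 cultures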; conditions: S. cerevisiae wt1 strain (SPY 50644) growth inhibition, active compounds read high
Outline: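 Measured: growth of wt1 yeast under compound versus vehicle treatment, reported as inhibition.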

[4] = NCI Yeast Anticancer Drug Screen. Data for the rad50EPP+ strain (AID 151);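 also: 0% = growth of vehicle-treated control cultures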; conditions: S. cerevisiae rad50 mutant strain, active compounds read high
Outline: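 Read-out is yeast growth inhibition relative to vehicle; cells used were the rad50EPP+ strain.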

[5] = NCI Yeast Anticancer Drug Screen. Data for the rad50 strain (AID 155);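 also: 0% = growth of vehicle-only cultures of the same strain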; conditions: S. cerevisiae rad50 strain growth inhibition, active compounds read high
Outline: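 Growth of the mutant yeast was measured after compound exposure and referenced to vehicle-treated cultures.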

[6] = NCI Yeast Anticancer Drug Screen. Data for the mec2-1 strain (AID 157); conditions: S. cerevisiae mec2-1 strain, active compounds read high
Outline: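 Using mec2-1 yeast: add compound, measure growth, express inhibition versus vehicle-treated cultures.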

[7] = NCI Yeast Anticancer Drug Screen. Data for the rad14 strain (AID 159);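 also: 0% = growth of vehicle-treated control cultures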; conditions: S. cerevisiae rad14 strain growth inhibition, active compounds read high
Outline: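 Here, inhibition of yeast growth was measured after compound exposure, using a strain with a genetic defect in DNA damage repair and vehicle-treated cultures as the reference.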

[8] = NCI Yeast Anticancer Drug Screen. Data for the sgs1 mgt1 strain (AID 161);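 also: 0% = growth of cultures given vehicle only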; conditions: S. cerevisiae sgs1 mgt1 strain, active compounds read high
Outline: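 Percent growth inhibition was derived by comparing compound-exposed mutant yeast with vehicle-exposed cultures. The strain carries alterations in DNA damage repair.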

[9] = NCI Yeast Anticancer Drug Screen. Data for the CLN2oe strain (AID 163);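 also: 0% = growth of vehicle-only control cultures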; conditions: S. cerevisiae CLN2oe strain, active compounds read high
Outline: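 Whole-cell yeast growth assay. A strain engineered for altered cell-cycle control received compound, and inhibition relative to vehicle-treated cultures was recorded.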

[10] = NCI Yeast Anticancer Drug Screen. Data for the cln2 rad14 strain (AID 165);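 also: 0% = growth equal to vehicle treated cultures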; conditions: S. cerevisiae cln2 rad14 strain, active compounds read high
Outline: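 Yeast strain cln2 rad14, bearing defects in cell cycle control and DNA repair, serves as the test system; values reflect growth inhibition compared with vehicle.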

[11] = NCI Yeast Anticancer Drug Screen. Data for the bub3 strain (AID 167); conditions: S. cerevisiae bub3 mutant strain, active compounds read high
Outline: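 Whole-cell yeast assay. The mutant strain was incubated with compounds, and growth inhibition was determined by comparison with vehicle-treated cells.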

[12] = NCI Yeast Anticancer Drug Screen. Data for the wt2 strain (AID 169);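 also: 0% = growth of vehicle-treated yeast cultures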; conditions: S. cerevisiae wt2 strain growth inhibition, active compounds read high
Outline: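 Treated yeast vs. vehicle-treated yeast: growth inhibition determined.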

[13] = NCI Yeast Anticancer Drug Screen. Data for the mlh1 strain (AID 171);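 also: 0% = growth of vehicle-treated control cultures of the same strain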; conditions: S. cerevisiae mlh1 strain growth inhibition, active compounds read high
Outline: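 A yeast strain with a defined genetic lesion serves as the test organism. Cultures receive compound or vehicle, and growth is measured.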

[14] = NCI Yeast Anticancer Drug Screen. Data for the sgs1 strain (AID 173);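 also: 0% = growth of vehicle-only control cultures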; conditions: S. cerevisiae sgs1 mutant, active compounds read high
Outline: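 A genetically defined yeast mutant is incubated with the test compound, and its growth is compared to that of the same strain given vehicle.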

[15] = NCI Yeast Anticancer Drug Screen. Data for the mlh1 rad18 strain (AID 175); conditions: S. cerevisiae mlh1 rad18 strain growth inhibition, active compounds read high
Outline: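 Steps: expose repair-defective yeast to compound; measure growth; express inhibition against vehicle-treated controls.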

[16] = NCI Yeast Anticancer Drug Screen. Data for the mgt1 strain (AID 153); conditions: S. cerevisiae mgt1 mutant growth inhibition, active compounds read high
Outline: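 Measured: inhibition of mgt1 yeast growth by compound, normalized to vehicle-treated cultures.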

[17] = at 5.0 µM (retest, dose inferred, filed as 0.5)
[18] = at 50.0 µM (retest, dose inferred, filed as 5.0)

## CN(C)CCSC1=Nc2ccc(Cl)cc2C(c2ccccc2Cl)=NC1
[1]; at 1.2 µM
  growth inhibition: -2%
[1]; at 3.7 µM
  growth inhibition: -1%
[1]; at 11.0 µM
  growth inhibition: 6%
[1]; at 33.0 µM
  growth inhibition: 15%
[1]; at 100.0 µM
  growth inhibition: 47%

## CNC(=O)OCC1C2=C(C(=O)C(C)=C(N)C2=O)N2CC3C(N3C)C12OC (stereo unspecified)
[2]; at 1.2 µM
  growth inhibition: 8%
[2]; at 3.7 µM
  growth inhibition: 50%
[2]; at 11.0 µM
  growth inhibition: 52%
[2]; at 33.0 µM
  growth inhibition: 49%
[2]; at 100.0 µM
  growth inhibition: 72% (active)
[3]; at 1.2 µM
  growth inhibition: -2%
[3]; at 3.7 µM
  growth inhibition: 4%
[3]; at 11.0 µM
  growth inhibition: 4%
[3]; at 33.0 µM
  growth inhibition: 2%
[3]; at 100.0 µM
  growth inhibition: 17%
[4]; at 1.2 µM
  growth inhibition: 0%
[4]; at 3.7 µM
  growth inhibition: 10%
[4]; at 11.0 µM
  growth inhibition: 22%
[4]; at 33.0 µM
  growth inhibition: 30%
[4]; at 100.0 µM
  growth inhibition: 41%
[5]; at 1.2 µM
  growth inhibition: -12%
[5]; at 3.7 µM
  growth inhibition: 6%
[5]; [17]
  growth inhibition: 37%
[5]; at 11.0 µM
  growth inhibition: 15%
[5]; at 33.0 µM
  growth inhibition: 22%
[5]; [18]
  growth inhibition: 63%
[5]; at 50.0 µM
  growth inhibition: 51.6%
[5]; at 100.0 µM
  growth inhibition: 52%
[6]; at 1.2 µM
  growth inhibition: -14%
[6]; at 3.7 µM
  growth inhibition: 2%
[6]; [17]
  growth inhibition: 20%
[6]; at 11.0 µM
  growth inhibition: -1%
[6]; at 33.0 µM
  growth inhibition: 16%
[6]; [18]
  growth inhibition: 61%
[6]; at 50.0 µM
  growth inhibition: 55%
[6]; at 100.0 µM
  growth inhibition: 49%
[7]; at 1.2 µM
  growth inhibition: -18%
[7]; at 3.7 µM
  growth inhibition: -9%
[7]; at 11.0 µM
  growth inhibition: 0%
[7]; at 33.0 µM
  growth inhibition: 14%
[7]; at 100.0 µM
  growth inhibition: 46%
[8]; [17]
  growth inhibition: 30%
[8]; [18]
  growth inhibition: 64%
[8]; at 50.0 µM
  growth inhibition: 42.1%
[9]; at 1.2 µM
  growth inhibition: 20%
[9]; at 3.7 µM
  growth inhibition: 22%
[9]; at 11.0 µM
  growth inhibition: 17%
[9]; at 33.0 µM
  growth inhibition: 35%
[9]; at 100.0 µM
  growth inhibition: 37%
[10]; [17]
  growth inhibition: 10%
[10]; [18]
  growth inhibition: 44%
[10]; at 50.0 µM
  growth inhibition: 43.1%
[11]; at 1.2 µM
  growth inhibition: 1%
[11]; at 3.7 µM
  growth inhibition: -4%
[11]; [17]
  growth inhibition: 20%
[11]; at 11.0 µM
  growth inhibition: -5%
[11]; at 33.0 µM
  growth inhibition: 9%
[11]; [18]
  growth inhibition: 43%
[11]; at 50.0 µM
  growth inhibition: 29.4%
[11]; at 100.0 µM
  growth inhibition: 23%
[12]; at 1.2 µM
  growth inhibition: -33%
[12]; at 3.7 µM
  growth inhibition: -40%
[12]; at 11.0 µM
  growth inhibition: -39%
[12]; at 33.0 µM
  growth inhibition: -5%
[12]; at 100.0 µM
  growth inhibition: 21%
[13]; at 1.2 µM
  growth inhibition: -17%
[13]; at 3.7 µM
  growth inhibition: -4%
[13]; at 11.0 µM
  growth inhibition: -6%
[13]; at 33.0 µM
  growth inhibition: 14%
[13]; at 100.0 µM
  growth inhibition: 39%
[14]; at 1.2 µM
  growth inhibition: 4%
[14]; at 3.7 µM
  growth inhibition: 8%
[14]; at 11.0 µM
  growth inhibition: 18%
[14]; at 33.0 µM
  growth inhibition: 29%
[14]; at 100.0 µM
  growth inhibition: 54%
[15]; [17]
  growth inhibition: 63%
[15]; [18]
  growth inhibition: 92% (active)
[15]; at 50.0 µM
  growth inhibition: 67.4%
[1]; at 1.2 µM
  growth inhibition: 12%
[1]; at 3.7 µM
  growth inhibition: 13%
[1]; at 11.0 µM
  growth inhibition: 39%
[1]; at 33.0 µM
  growth inhibition: 73% (active)
[1]; at 100.0 µM
  growth inhibition: 86% (active)

## O=C(O)CCCc1cc(I)c(N(CCCl)CCCl)c(I)c1
[2]; at 1.2 µM
  growth inhibition: -18%
[2]; at 3.7 µM
  growth inhibition: -35%
[2]; at 11.0 µM
  growth inhibition: -14%
[2]; at 33.0 µM
  growth inhibition: 75% (active)
[2]; at 100.0 µM
  growth inhibition: 96% (active)
[3]; at 1.2 µM
  growth inhibition: -59%
[3]; at 3.7 µM
  growth inhibition: -53%
[3]; at 11.0 µM
  growth inhibition: -59%
[3]; at 33.0 µM
  growth inhibition: 68%
[3]; at 100.0 µM
  growth inhibition: 98% (active)
[4]; at 1.2 µM
  growth inhibition: -25%
[4]; at 3.7 µM
  growth inhibition: -15%
[4]; at 11.0 µM
  growth inhibition: -27%
[4]; at 33.0 µM
  growth inhibition: -23%
[4]; at 100.0 µM
  growth inhibition: -33%
[16]; at 1.2 µM
  growth inhibition: -20%
[16]; at 3.7 µM
  growth inhibition: -42%
[16]; at 11.0 µM
  growth inhibition: -42%
[16]; at 33.0 µM
  growth inhibition: 80% (active)
[16]; at 100.0 µM
  growth inhibition: 97% (active)
[5]; at 1.2 µM
  growth inhibition: -60%
[5]; at 3.7 µM
  growth inhibition: -55%
[5]; [17]
  growth inhibition: 41%
[5]; at 11.0 µM
  growth inhibition: -35%
[5]; at 33.0 µM
  growth inhibition: 45%
[5]; [18]
  growth inhibition: 98% (active)
[5]; at 50.0 µM
  growth inhibition: 37.9%
[5]; at 100.0 µM
  growth inhibition: 94% (active)
[6]; at 1.2 µM
  growth inhibition: -77%
[6]; at 3.7 µM
  growth inhibition: -73%
[6]; [17]
  growth inhibition: 11%
[6]; at 11.0 µM
  growth inhibition: -36%
[6]; at 33.0 µM
  growth inhibition: 60%
[6]; [18]
  growth inhibition: 99% (active)
[6]; at 50.0 µM
  growth inhibition: 69.1%
[6]; at 100.0 µM
  growth inhibition: 95% (active)
[7]; at 1.2 µM
  growth inhibition: -59%
[7]; at 3.7 µM
  growth inhibition: -59%
[7]; at 11.0 µM
  growth inhibition: -26%
[7]; at 33.0 µM
  growth inhibition: 37%
[7]; at 100.0 µM
  growth inhibition: 95% (active)
[8]; [17]
  growth inhibition: 50%
[8]; [18]
  growth inhibition: 99% (active)
[8]; at 50.0 µM
  growth inhibition: 46.2%
[10]; [17]
  growth inhibition: 45%
[10]; [18]
  growth inhibition: 98% (active)
[10]; at 50.0 µM
  growth inhibition: 53.5%
[11]; at 1.2 µM
  growth inhibition: -58%
[11]; at 3.7 µM
  growth inhibition: -37%
[11]; [17]
  growth inhibition: 51%
[11]; at 11.0 µM
  growth inhibition: -60%
[11]; at 33.0 µM
  growth inhibition: 73% (active)
[11]; [18]
  growth inhibition: 97% (active)
[11]; at 50.0 µM
  growth inhibition: 48%
[11]; at 100.0 µM
  growth inhibition: 94% (active)
[12]; at 1.2 µM
  growth inhibition: -13%
[12]; at 3.7 µM
  growth inhibition: -14%
[12]; at 11.0 µM
  growth inhibition: -19%
[12]; at 33.0 µM
  growth inhibition: 91% (active)
[12]; at 100.0 µM
  growth inhibition: 97% (active)
[13]; at 1.2 µM
  growth inhibition: -50%
[13]; at 3.7 µM
  growth inhibition: -29%
[13]; at 11.0 µM
  growth inhibition: -38%
[13]; at 33.0 µM
  growth inhibition: 85% (active)
[13]; at 100.0 µM
  growth inhibition: 95% (active)
[14]; at 1.2 µM
  growth inhibition: -40%
[14]; at 3.7 µM
  growth inhibition: -46%
[14]; at 11.0 µM
  growth inhibition: -24%
[14]; at 33.0 µM
  growth inhibition: 88% (active)
[14]; at 100.0 µM
  growth inhibition: 96% (active)
[15]; [17]
  growth inhibition: 25%
[15]; [18]
  growth inhibition: 98% (active)
[15]; at 50.0 µM
  growth inhibition: 69.3%
[1]; at 1.2 µM
  growth inhibition: -63%
[1]; at 3.7 µM
  growth inhibition: -50%
[1]; at 11.0 µM
  growth inhibition: -13%
[1]; at 33.0 µM
  growth inhibition: 76% (active)
[1]; at 100.0 µM
  growth inhibition: 93% (active)
